Measurements as given in PubChem BioAssay (Tox21).
Inconclusive results are not listed. A structure can be active in one record and inactive in another. Activity calls are given as the source filed them. Unless noted, calls come from the whole dose curve.

Assays:
[1] = Nuclear factor erythroid 2-related factor 2/antioxidant responsive element (Nrf2/ARE) small molecule agonists: luciferase reporter gene qHTS assay in human keratinocytes (AID 1919969); note: nearly all actives have a fitted effect of over 35% in size; note: potency is the fitted concentration of half-maximal effect
[2] = biological target: KiSS-1 receptor (Homo sapiens) (UniProt Q969F8); assay: Human kisspeptin (KISS1R) small molecule agonists, calcium flux assay in KISS1R-HEK293 cells (AID 1920064; active = well fitted activation curve with a large enough effect in the repeat runs)
Sequence of KiSS-1 receptor (Homo sapiens) (Q969F8 whole entry, looked up): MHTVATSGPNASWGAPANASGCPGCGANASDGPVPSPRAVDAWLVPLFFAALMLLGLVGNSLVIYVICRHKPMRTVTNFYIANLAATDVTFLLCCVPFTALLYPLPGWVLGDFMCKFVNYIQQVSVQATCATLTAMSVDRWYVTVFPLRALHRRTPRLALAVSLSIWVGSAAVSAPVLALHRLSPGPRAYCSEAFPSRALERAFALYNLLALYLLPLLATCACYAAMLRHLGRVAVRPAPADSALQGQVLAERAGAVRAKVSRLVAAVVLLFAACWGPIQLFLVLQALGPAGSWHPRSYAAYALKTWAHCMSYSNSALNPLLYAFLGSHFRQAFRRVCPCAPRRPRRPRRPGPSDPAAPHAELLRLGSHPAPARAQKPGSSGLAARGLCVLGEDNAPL
In short: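 Measures KISS1R agonism through calcium-sensitive dye fluorescence in stably transfected HEK293 cells, read for 3 min after pin-tool compound delivery; 15-point titrations in triplicate.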

[3] = G protein-coupled receptor (GPCR) small molecule agonists, calcium flux assay: HEK293 wild type cell line counter screen (AID 1920065)
In short: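 Readout: fluorescence at 480 nm excitation/540 nm emission, sampled at 1 s intervals for 3 min. Cells had been cultured 18 h, then dye-loaded 1 h at 37 C before compound or ATP addition.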

[4] = p53 small molecule agonists, cell-based qHTS assay with human liver microsomes (AID 1963577);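 note: p53 response element beta-lactamase reporter cells with liver microsomes plus NADPH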
In short: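 In this qHTS, p53 response-element beta-lactamase cells receive test compound together with a microsome/NADPH activating system (0.5 mg/mL final each) and are incubated 16 h at 37 C before LiveBLAzer fluorescence detection.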

[5] = p53 small molecule agonists, cell-based qHTS assay with rat liver microsomes (AID 1963578)
In short: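 Agonist mode in p53RE-bla reporter cells, with compounds co-incubated 16 h at 37 C alongside 0.5 mg/mL rat liver microsomes and 0.5 mg/mL NADPH (final), followed by a 2 h LiveBLAzer detection step.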

[6] = p53 small molecule agonists, cell-based qHTS assay with human liver microsomes: qHTS cell viability counter screen (AID 1963579); note: nearly all actives have a fitted effect of over 45% in size
In short: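 Metabolically activated exposure: compounds, human liver microsomes and NADPH (0.5 mg/mL final apiece) were added to p53RE-bla cells seeded 5 h earlier, left 16 h at 37 C, and then assessed for viability by CellTiter-Glo luminescence.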

[7] = p53 small molecule agonists, cell-based qHTS assay with rat liver microsomes: qHTS cell viability counter screen (AID 1963580); note: nearly all actives have a fitted effect of over 45% in size
In short: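 p53RE-bla HCT-116 cells (4,000/well) rested 5 h at 37 C, then given Tox21 compounds in DMSO with rat liver microsomes (0.5 mg/mL final) plus NADPH (0.5 mg/mL final) for 16 h at 37 C. Viability read by CellTiter-Glo luminescence after 30 min at room temperature.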

[8] = biological target: 5-hydroxytryptamine receptor 2A (Homo sapiens) (UniProt P28223); assay: 5-hydroxytryptamine receptor 2A (HTR2A) small molecule agonists, cell-based qHTS assay (AID 1963587); note: nearly all actives have a fitted effect of over 30% in size; note: potency is the fitted concentration of half-maximal effect
Sequence of 5-hydroxytryptamine receptor 2A (Homo sapiens) (P28223 whole entry, looked up): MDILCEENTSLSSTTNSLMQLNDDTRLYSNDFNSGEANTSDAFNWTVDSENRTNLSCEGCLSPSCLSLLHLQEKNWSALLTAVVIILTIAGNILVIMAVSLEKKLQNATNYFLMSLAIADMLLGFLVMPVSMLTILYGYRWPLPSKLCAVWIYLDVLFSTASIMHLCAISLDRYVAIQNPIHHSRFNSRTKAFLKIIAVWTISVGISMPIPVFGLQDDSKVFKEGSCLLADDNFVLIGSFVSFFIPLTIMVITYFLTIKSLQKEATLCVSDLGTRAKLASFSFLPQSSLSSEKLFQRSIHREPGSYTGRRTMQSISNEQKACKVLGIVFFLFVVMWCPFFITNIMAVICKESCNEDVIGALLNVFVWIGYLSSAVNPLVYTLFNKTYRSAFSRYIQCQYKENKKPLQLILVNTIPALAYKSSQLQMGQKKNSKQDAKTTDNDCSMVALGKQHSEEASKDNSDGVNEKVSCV
In short: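 HTR2A-CHO cells, plated 18 h at 37 C/5% CO2, dye-loaded 1 h at 37 C; compounds in DMSO added by pin tool (agonist mode). Intracellular calcium flux read as kinetic fluorescence on FDSS over 2 min at 1 s intervals.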

[9] = biological target: Muscarinic acetylcholine receptor M1 (Homo sapiens) (UniProt P11229); assay: Cholinergic receptor muscarinic 1 (CHRM1) small molecule antagonists, cell-based qHTS assay (AID 1963588); note: nearly all actives have a fitted effect of over 40% in size; note: potency is the fitted concentration of half-maximal effect
Sequence of Muscarinic acetylcholine receptor M1 (Homo sapiens) (P11229 whole entry, looked up): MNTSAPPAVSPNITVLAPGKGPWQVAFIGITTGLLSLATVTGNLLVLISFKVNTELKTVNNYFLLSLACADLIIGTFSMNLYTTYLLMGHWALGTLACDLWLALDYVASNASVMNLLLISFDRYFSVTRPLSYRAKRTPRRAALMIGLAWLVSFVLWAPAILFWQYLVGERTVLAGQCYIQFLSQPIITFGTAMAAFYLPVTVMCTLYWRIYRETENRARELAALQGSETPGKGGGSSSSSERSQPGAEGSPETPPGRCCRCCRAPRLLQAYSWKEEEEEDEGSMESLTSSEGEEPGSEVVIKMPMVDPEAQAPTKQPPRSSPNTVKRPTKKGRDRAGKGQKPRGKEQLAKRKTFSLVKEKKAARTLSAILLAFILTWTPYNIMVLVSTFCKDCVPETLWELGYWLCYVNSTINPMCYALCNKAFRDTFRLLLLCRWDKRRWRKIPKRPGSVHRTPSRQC
In short: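 CHRM1-CHO calcium-flux assay, antagonist mode. Cells were seeded 18 h, dye-loaded 1 h at 37 C and given compound for 5 min at RT, then acetylcholine was added at 50nM. FDSS fluorescence was read 3 min; 15 concentrations, three runs.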

[10] = biological target: Muscarinic acetylcholine receptor M1 (Homo sapiens) (UniProt P11229); assay: Cholinergic receptor muscarinic 1 (CHRM1) small molecule agonists, cell-based qHTS assay (AID 1963589); note: nearly all actives have a fitted effect of over 35% in size
In short: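 Each compound was tested at 15 concentrations across three independent runs on dye-loaded CHO cells stably expressing human CHRM1, reading intracellular calcium fluorescence kinetically at 1 sec intervals.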

[11] = biological target: Beta-2 adrenergic receptor (Homo sapiens) (UniProt P07550); assay: Adrenergic beta2 receptor (ADRB2) small molecule antagonists, cell-based qHTS assay (AID 1963592); note: series mostly up to about 92 µM; nearly all actives have a fitted effect of over 50% in size
Sequence of Beta-2 adrenergic receptor (Homo sapiens) (P07550 whole entry, looked up): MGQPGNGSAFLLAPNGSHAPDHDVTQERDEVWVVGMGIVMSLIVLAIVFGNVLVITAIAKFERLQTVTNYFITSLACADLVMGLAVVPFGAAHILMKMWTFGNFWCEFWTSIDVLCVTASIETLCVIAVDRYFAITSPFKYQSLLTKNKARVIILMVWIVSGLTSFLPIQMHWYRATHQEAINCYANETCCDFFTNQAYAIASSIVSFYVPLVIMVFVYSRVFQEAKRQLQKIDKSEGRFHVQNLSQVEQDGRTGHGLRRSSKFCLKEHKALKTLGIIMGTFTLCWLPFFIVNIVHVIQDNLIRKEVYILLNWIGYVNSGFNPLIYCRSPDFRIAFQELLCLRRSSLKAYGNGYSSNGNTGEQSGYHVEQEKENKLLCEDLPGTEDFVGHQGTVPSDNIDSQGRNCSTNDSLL
In short: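 Cells (CHO, stable ADRB2 overexpression) incubated 18-20hr at 37C; compounds added from DMSO; agonist mix (1nM isoproterenol, 100uM IBMX, 25uM Ro-20-1724) added; 0.5hr RT; d2-cAMP and anti-cAMP-cryptate added; 1hr RT; 665/615 nm read.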

[12] = biological target: D(2) dopamine receptor (Homo sapiens) (UniProt P14416); assay: Dopamine D2 receptor (DRD2) small molecule agonists, cell-based qHTS assay (AID 1963594); note: nearly all actives have a fitted effect of over 35% in size
Sequence of D(2) dopamine receptor (Homo sapiens) (P14416 whole entry, looked up): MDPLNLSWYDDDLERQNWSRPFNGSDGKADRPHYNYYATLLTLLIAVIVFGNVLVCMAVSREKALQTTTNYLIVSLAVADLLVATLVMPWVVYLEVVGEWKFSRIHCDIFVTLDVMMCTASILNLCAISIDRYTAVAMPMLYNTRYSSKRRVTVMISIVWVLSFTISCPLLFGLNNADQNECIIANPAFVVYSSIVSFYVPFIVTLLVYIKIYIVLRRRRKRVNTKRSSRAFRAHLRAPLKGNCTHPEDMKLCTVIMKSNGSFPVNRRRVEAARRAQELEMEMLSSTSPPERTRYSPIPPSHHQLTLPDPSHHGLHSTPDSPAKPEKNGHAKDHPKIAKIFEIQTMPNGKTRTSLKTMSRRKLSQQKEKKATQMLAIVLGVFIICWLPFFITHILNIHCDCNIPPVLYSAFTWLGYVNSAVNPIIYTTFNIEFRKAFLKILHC
In short: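 HEK293 cells stably expressing DRD2 were cultured 24 h at 37 C, then given Ro20-1724 (0.1 mM final) and compounds for 10 min at room temperature. NKH477 (200nM) was then added for 30 min. cAMP was read by HTRF.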

[13] = biological target: D(2) dopamine receptor (Homo sapiens) (UniProt P14416); assay: Dopamine D2 receptor (DRD2) small molecule antagonists, cell-based qHTS assay (AID 1963595; active = well fitted inhibition curve with a large enough effect in the signal ratio in the repeat runs, with a control signal flat; the % refers to the signal ratio)
In short: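 DRD2-HEK293; 0.1 mM Ro20-1724; cpd 10 min RT; NKH477 200 nM + quinpirole 12 nM, 30 min RT; HTRF cAMP (cAMP-d2/anti-cAMP cryptate), 665/620 nm ratio after 1 h.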

[14] = p53 small molecule agonists, cell-based qHTS assay: qHTS cell viability counter screen (AID 1963581); note: nearly all actives have a fitted effect of over 45% in size
In short: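 In the same plates used for the p53 bla reporter, HCT-116 cells given compounds for 16 h at 37 C received CellTiter-Glo; luminescence was recorded 30 min later at room temperature.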

[15] = p53 small molecule agonists, cell-based qHTS assay (AID 1963582; active = well fitted activation curve with a large enough effect in the signal ratio in the repeat runs, not every such curve was filed as active; the % refers to the signal ratio)
In short: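 Compounds are pin-transferred in DMSO onto p53RE-bla cells and incubated 16 h at 37 C. The B/G FRET beta-lactamase substrate is then applied for 2 h at RT and fluorescence recorded.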

[16] = biological target: 5-hydroxytryptamine receptor 2A (Homo sapiens) (UniProt P28223); assay: 5-hydroxytryptamine receptor 2A (HTR2A) small molecule antagonists, cell-based qHTS assay (AID 1963586); note: nearly all actives have a fitted effect of over 45% in size; note: potency is the fitted concentration of half-maximal effect
In short: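 Antagonist-mode intracellular calcium assay: DOI (4 nM) added after 5 min compound pre-incubation at room temperature to dye-loaded HTR2A-CHO cells. Fluorescence followed for 3 min, sampled every second.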

[17] = cAMP Responsive Elements (CRE) small molecule agonists, cell-based qHTS assay (AID 1963590)
In short: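 Cell line: CRE-bla HEK 293T; medium DMEM/10% dialyzed FBS/0.1 mM NEAA/1 mM pyruvate/25 mM HEPES; 3 h compound exposure; beta-lactamase FRET readout after 2 h substrate loading at RT.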

[18] = cAMP Responsive Elements (CRE) small molecule antagonists, cell-based qHTS assay (AID 1963591; active = well fitted inhibition curve with a large enough effect in the signal ratio in the repeat runs, not every such curve was filed as active; the % refers to the signal ratio)
In short: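 Inhibition of NKH477-driven (0.25 uM final) CRE-beta-lactamase signal in HEK293T cells, 3 h compound exposure at 37 °C, detected by FRET substrate fluorescence.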

[19] = biological target: Beta-2 adrenergic receptor (Homo sapiens) (UniProt P07550); assay: Adrenergic beta2 receptor (ADRB2) small molecule agonists, cell-based qHTS assay (AID 1963593);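 note: CHO cells stably overexpressing human ADRB2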
In short: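 CHO cells stably over-expressing ADRB2 were plated overnight at 37C, then dosed with compounds plus a stimulation mix containing 100uM IBMX and 25uM Ro-20-1724 for 0.5hr at room temperature. cAMP was measured by HTRF competition, 1hr.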

[20] = biological target: Gonadotropin-releasing hormone receptor (Homo sapiens) (UniProt P30968); assay: Human gonadotropin-releasing hormone receptor (GnRHR) small molecule agonists, calcium flux assay in GnRHR-HEK293 cells (AID 1920063); note: nearly all actives have a fitted effect of over 35% in size
Sequence of Gonadotropin-releasing hormone receptor (Homo sapiens) (P30968 whole entry, looked up): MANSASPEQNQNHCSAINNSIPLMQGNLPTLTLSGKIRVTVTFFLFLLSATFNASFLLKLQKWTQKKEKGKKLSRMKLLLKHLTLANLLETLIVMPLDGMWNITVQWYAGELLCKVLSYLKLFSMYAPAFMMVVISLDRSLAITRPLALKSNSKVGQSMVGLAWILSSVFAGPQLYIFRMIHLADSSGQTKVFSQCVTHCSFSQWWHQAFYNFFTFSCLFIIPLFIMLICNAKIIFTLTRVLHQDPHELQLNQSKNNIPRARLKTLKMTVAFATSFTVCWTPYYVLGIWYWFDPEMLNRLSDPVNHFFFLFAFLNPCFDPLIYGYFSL
In short: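 Fluorescence kinetics (480 nm excitation, 540 nm emission; 3 min, 1 s steps) report calcium mobilisation in human GnRHR-HEK293 cells in agonist mode. Dye incubation: 1 h, 37 C.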

Measured: Potency

CCCCCCOC(=O)NC(=N)c1ccc(NCc2nc3cc(C(=O)N(CCC(=O)OCC)c4ccccn4)ccc3n2C)cc1
not listed: [14] | [15] | [16] | [17] | [18] | [19] | [20]
inactive: all other assays above

C[C@]12CC[C@@H]3c4ccc(O)cc4CC[C@H]3[C@@H]1CC[C@@H]2OC(=O)CCC1CCCC1
not listed: [20]
inactive: all other assays above

Oc1ccc(-c2ccccc2)c(Cl)c1
active: [1] 54.5 µM | [16] 26.5 µM
not listed: [6] | [8] | [17] | [18] | [20]
inactive: all other assays above

CCCCCCOC(=O)c1ccc(O)cc1
19.4 µM (active) and inactive: [1]
not listed: [9] | [13] | [16] | [17] | [18] | [20]
inactive: all other assays above

CCC(CN)=C(c1ccccc1)c1ccccc1
active: [8] 23.9 µM
not listed: [9] | [17] | [18] | [19] | [20]
inactive: all other assays above

O=C(Oc1ccccc1)c1cccc(C(=O)Oc2ccccc2)c1
inactive: [20] | [3] | [6] | [7] | [8] | [9] | [10] | [12]
active: [1] 1.15 µM

CC(C(O)c1ccccc1)N(C)CCOC(c1ccccc1)c1ccccc1 (stereo not drawn)
active: [8] 23.9 µM | [9] 1.16 µM
not listed: [11] | [15] | [16] | [17] | [18] | [19] | [20]
inactive: all other assays above
